# Measurements reported in article PMC7862700, “An all-to-all approach to the identification of sequence-specific readers for epigenetic DNA modifications on cytosine”.
# Legend:
# Assay in all cases: DAPPL (digital affinity profiling via proximity ligation, sequencing); 10 mM Tris-HCl pH 7.5, 50 mM NaCl, 1 mM DTT, 4% glycerol, room temperature, 30 min; GST-TFs on glutathione beads, 16-mer random dsDNA library, 0.1% formaldehyde crosslink after washing; high values mean tight binding
# FEV = target: T1, FEV (Homo sapiens, UniProt Q99581 1-238); details: protein: recombinant; tags: N-terminal GST; dsDNA, one strand shown
# T1 sequence: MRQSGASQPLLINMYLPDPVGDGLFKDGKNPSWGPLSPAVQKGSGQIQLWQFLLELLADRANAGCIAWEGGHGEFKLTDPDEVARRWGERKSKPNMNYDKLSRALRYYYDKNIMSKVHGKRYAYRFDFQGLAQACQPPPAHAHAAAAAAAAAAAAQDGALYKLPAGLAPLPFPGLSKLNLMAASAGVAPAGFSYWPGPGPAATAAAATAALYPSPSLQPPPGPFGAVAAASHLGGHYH
# Method in brief: (§1)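 Human transcription factors were made in yeast as GST fusions, captured on glutathione beads and barcoded with DNA. With a tag-only sample included, the pool was incubated with 200 nmole of a random double-stranded 16-mer DNA library in Tris/NaCl/DTT/glycerol buffer at room temperature for 30 min, then crosslinked with 0.1% formaldehyde after washing, ligated by proximity, amplified and sequenced. For binding signal, each hexamer's read frequency for a factor is divided by its frequency for the tag-only sample.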
# ETV5 = ETV5 (Homo sapiens, UniProt P41161 1-510); details: protein: recombinant; tags: N-terminal GST; dsDNA, one strand shown
# Sequence of ETV5 (P41161 whole entry): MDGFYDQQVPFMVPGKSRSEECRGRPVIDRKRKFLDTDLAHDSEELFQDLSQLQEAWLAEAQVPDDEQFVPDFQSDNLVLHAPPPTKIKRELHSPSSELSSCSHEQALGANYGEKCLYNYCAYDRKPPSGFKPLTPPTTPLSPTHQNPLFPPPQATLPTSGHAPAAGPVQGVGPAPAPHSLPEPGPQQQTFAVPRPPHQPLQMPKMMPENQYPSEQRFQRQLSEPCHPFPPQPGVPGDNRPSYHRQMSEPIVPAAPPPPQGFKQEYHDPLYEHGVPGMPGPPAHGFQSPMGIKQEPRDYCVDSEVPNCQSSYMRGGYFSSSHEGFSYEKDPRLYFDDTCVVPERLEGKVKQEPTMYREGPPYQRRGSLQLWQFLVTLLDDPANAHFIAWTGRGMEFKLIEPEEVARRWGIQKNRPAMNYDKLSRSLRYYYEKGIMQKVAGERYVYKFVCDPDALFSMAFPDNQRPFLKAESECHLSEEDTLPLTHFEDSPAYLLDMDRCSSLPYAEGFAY
# Method in brief: as §1
# HSF1 = HSF1 (Homo sapiens, UniProt Q00613 1-529); details: protein: recombinant; tags: N-terminal GST; chain copies: 3; dsDNA, one strand shown
# Sequence of HSF1 (Q00613 whole entry): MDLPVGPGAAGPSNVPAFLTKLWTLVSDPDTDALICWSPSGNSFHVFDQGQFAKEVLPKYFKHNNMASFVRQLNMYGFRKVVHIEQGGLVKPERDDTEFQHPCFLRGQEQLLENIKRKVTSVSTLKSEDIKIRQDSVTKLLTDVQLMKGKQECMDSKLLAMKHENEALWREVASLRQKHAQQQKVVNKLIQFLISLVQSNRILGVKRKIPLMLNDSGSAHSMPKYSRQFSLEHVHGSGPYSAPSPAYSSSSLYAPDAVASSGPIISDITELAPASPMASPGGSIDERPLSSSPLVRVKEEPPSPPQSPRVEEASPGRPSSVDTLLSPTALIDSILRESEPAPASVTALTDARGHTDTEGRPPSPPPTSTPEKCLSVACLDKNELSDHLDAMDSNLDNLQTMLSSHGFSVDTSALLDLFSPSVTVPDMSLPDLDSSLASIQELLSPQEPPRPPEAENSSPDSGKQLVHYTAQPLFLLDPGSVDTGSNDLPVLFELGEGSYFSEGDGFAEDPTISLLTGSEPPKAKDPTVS
# Method in brief: as §1
# SPIC = target: T2, SPIC (Homo sapiens, UniProt Q8N5J4 1-248); details: protein: recombinant; tags: N-terminal GST; dsDNA, one strand shown
# T2 sequence: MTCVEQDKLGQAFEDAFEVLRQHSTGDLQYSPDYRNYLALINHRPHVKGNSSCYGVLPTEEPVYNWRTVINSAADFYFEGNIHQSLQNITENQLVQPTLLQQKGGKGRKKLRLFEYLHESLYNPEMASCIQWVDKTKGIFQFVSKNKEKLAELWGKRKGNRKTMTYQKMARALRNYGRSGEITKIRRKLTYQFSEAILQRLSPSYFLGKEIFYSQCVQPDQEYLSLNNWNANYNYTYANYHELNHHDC
# Method in brief: as §1
# ELF4 = ELF4 (Homo sapiens, UniProt Q99607 1-663); details: protein: recombinant; tags: N-terminal GST; dsDNA, one strand shown
# Sequence of ELF4 (Q99607 whole entry): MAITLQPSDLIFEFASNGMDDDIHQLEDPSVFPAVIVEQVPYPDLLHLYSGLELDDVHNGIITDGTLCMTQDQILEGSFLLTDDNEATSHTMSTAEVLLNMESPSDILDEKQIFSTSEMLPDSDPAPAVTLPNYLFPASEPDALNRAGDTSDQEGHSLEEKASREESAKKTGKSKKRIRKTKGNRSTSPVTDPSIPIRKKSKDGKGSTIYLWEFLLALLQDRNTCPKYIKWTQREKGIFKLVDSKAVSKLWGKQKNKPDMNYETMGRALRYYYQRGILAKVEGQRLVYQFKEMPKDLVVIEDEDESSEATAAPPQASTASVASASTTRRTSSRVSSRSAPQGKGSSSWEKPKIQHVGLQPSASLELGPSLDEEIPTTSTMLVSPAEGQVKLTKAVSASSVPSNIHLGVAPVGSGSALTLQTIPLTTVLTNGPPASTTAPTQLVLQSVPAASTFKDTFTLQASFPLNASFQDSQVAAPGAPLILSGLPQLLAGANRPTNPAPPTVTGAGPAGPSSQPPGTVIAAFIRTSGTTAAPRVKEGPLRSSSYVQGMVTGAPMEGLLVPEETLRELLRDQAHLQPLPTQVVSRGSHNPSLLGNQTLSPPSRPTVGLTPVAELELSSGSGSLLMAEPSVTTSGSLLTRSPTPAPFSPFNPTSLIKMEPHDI
# Method in brief: as §1
# ELK4 = target: T3, ELK4 (Homo sapiens, UniProt P28324-2 1-405); details: protein: recombinant; tags: N-terminal GST; dsDNA, one strand shown
# T3 sequence: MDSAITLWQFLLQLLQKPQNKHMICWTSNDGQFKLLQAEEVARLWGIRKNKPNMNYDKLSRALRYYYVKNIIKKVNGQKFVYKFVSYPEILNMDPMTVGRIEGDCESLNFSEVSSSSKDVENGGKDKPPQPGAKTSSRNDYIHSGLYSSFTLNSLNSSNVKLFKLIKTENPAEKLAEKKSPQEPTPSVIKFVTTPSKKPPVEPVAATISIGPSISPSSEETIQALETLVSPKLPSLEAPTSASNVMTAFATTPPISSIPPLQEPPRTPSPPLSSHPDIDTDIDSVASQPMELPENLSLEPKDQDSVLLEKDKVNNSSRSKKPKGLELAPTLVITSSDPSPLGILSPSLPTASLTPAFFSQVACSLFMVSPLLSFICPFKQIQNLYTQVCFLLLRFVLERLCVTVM
# Method in brief: as §1
# ETV2 = target: T4, ETV2 (Homo sapiens, UniProt O00321 1-342); details: protein: recombinant; tags: N-terminal GST; dsDNA, one strand shown
# T4 sequence: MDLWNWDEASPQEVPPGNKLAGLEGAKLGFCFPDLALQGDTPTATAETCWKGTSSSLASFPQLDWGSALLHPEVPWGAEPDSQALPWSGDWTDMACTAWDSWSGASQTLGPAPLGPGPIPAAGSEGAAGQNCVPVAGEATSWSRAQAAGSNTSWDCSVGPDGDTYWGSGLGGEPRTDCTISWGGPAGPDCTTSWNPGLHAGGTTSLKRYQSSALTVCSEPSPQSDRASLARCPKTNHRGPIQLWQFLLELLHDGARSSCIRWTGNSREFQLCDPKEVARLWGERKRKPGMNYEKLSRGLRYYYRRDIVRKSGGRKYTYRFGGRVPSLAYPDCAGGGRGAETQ
# Method in brief: as §1
# ELF3 = target: T5, ELF3 (Homo sapiens, UniProt P78545 1-371); details: protein: recombinant; tags: N-terminal GST; dsDNA, one strand shown
# T5 sequence: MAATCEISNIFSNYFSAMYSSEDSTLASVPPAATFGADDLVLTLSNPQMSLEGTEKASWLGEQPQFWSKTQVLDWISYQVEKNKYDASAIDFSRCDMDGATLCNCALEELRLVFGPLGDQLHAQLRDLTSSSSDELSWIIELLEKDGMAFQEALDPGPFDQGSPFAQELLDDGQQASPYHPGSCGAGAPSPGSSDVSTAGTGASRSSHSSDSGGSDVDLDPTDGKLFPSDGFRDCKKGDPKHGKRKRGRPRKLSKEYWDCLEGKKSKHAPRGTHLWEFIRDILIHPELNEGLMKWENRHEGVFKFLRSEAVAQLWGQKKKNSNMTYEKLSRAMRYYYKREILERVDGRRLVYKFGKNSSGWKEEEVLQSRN
# Method in brief: as §1
# CRX = CRX (Homo sapiens, UniProt O43186 1-299); details: protein: recombinant; tags: N-terminal GST; dsDNA, one strand shown
# Sequence of CRX (O43186 whole entry): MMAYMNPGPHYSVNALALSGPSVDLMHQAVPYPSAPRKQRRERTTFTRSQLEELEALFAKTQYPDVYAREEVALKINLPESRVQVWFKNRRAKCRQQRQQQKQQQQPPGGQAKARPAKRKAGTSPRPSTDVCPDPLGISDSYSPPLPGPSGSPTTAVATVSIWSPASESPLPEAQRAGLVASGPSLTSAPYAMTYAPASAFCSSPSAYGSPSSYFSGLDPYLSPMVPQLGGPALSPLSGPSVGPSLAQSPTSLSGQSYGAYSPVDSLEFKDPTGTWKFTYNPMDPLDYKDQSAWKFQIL
# Method in brief: as §1
# ETV1 = ETV1 (Homo sapiens, UniProt P50549 1-477); details: protein: recombinant; tags: N-terminal GST; dsDNA, one strand shown
# Sequence of ETV1 (P50549 whole entry): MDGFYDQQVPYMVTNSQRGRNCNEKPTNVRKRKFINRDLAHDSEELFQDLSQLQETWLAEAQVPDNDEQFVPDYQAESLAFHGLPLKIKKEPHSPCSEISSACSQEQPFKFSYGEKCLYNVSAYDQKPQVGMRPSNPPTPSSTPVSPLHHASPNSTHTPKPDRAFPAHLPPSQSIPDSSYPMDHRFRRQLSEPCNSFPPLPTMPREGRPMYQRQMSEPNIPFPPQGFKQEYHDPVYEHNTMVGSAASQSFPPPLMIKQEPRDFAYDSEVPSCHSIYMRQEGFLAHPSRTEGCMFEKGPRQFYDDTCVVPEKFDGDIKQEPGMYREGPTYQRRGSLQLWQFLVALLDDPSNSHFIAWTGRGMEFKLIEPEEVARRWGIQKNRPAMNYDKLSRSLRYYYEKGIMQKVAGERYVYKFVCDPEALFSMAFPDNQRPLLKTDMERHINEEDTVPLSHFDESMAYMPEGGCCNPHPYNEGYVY
# Method in brief: as §1
sequence,measurement,setting,value
TTCCTC,binding signal,FEV,"2.13 fold enrichment (6-mer frequency, TF over GST control)"
same,binding signal,ETV5,"2.47 fold enrichment (6-mer frequency, TF over GST control)"
same,binding signal,HSF1,"1.61 fold enrichment (6-mer frequency, TF over GST control)"
same,binding signal,SPIC,"2.72 fold enrichment (6-mer frequency, TF over GST control)"
same,binding signal,ELF4,"2.16 fold enrichment (6-mer frequency, TF over GST control)"
same,binding signal,ELK4,"2.1 fold enrichment (6-mer frequency, TF over GST control)"
same,binding signal,ETV2,"2.39 fold enrichment (6-mer frequency, TF over GST control)"
same,binding signal,ELF3,"2.06 fold enrichment (6-mer frequency, TF over GST control)"
same,binding signal,CRX,"1.43 fold enrichment (6-mer frequency, TF over GST control)"
same,binding signal,ETV1,"2.27 fold enrichment (6-mer frequency, TF over GST control)"
